The full ranking holds about 33,000 sequences; the median of “E-score (-0.5 to 0.5)” is about -0.035, and the highest 2% start at about 0.34. For the sample, the highest values were picked, then their nearest neighbours and some sequences at random.
Molecular target: T1, Mot3 (UniProt P54785)
T1 sequence: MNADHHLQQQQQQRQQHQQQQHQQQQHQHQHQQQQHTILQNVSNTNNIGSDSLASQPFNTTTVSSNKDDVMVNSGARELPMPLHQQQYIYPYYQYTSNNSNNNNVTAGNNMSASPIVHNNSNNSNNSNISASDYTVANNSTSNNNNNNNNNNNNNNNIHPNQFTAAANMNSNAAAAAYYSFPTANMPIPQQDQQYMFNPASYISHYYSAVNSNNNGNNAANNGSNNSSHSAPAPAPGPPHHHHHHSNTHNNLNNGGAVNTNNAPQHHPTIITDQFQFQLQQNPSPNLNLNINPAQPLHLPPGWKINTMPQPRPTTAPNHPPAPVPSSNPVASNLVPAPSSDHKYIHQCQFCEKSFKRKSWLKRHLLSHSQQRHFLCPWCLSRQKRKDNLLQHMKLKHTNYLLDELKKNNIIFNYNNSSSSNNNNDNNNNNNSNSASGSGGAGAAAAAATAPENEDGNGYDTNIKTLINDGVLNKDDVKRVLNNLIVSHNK
Assay: PBM E-score (8-mer binding enrichment) (E-score (-0.5 to 0.5)); higher = stronger / more preferred TF binding
Conditions: protein concentration: 200 nM; construct: GST-full length
Experimental: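 Universal 'all 10-mer' protein binding microarrays (Agilent AMADID 015681) probed with GST-tagged S. cerevisiae TFs (full-length or DBD) made by in vitro transcription/translation (PURExpress), about 100-200 nM. Bound TF was detected with fluorescent anti-GST. Each ungapped 8-mer (which stands for itself and its reverse complement) is scored by the PBM enrichment score (E-score), a modified Wilcoxon-Mann-Whitney statistic from -0.5 to +0.5, computed with the Universal PBM Analysis Suite. Scale: above 0.35 generally sequence-specific binding.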

Sequence	PBM E-score
CCGGTGCG	-0.0852
GAGGAGGC	-0.0566
CTACACAG	0.348
AGGGTCCA	-0.297
AAGCCCTG	-0.0744
GGCGCCCC	-0.0368
AGGAACTC	0.396
ATCACATG	0.195
GACACATC	-0.0862
AGTGTCTA	0.0204
CCACTCGA	-0.0827
GACTGCAC	-0.0356
ACAGGCTA	0.183
GACTGCTA	-0.251
TCAGGTAA	0.324
GGGCAAAA	0.0722
ACGTGTTC	0.221
CCTTCAGA	-0.0591
CGGAACCC	-0.0527
GAGGCAAC	0.435
CGAAGGCA	0.476
ACCGAATC	-0.00094
ATAAGTTA	0.213
GTCGGGAA	-0.104
AAGAAGTC	-0.0398
ATGTAAAT	0.42

Sequence	PBM E-score
ACGGAAAC	-0.122
GGCTAATA	-0.151
CTAGGCTC	0.043
ATGCCTGA	0.376
AGGTAATC	0.344
ATGTGCTG	0.147
CCTGTCGA	0.342
ACATGTAC	0.333
AAGCCCAT	-0.253
AAAGCGTG	0.0569
CTACGCTC	-0.0123
ATTCCATG	0.0576
CGTTATAA	0.15
ATGGAAAT	0.0932
CTGTAACA	0.182
TCTATAGA	-0.152
CTACACGA	0.377
GACTGGTA	-0.00685
CTACTGGC	-0.182
CCGTTAAG	-0.0319
CGGCACCG	-0.0283
ACCGGCCG	-0.21
CAGAGATG	0.0978
GTGTTTTA	0.219
CTGTAGAA	0.191
CACAGGCC	0.0987

Sequence	PBM E-score
ATCCTGCG	0.0225
CCTTAAGG	0.345
TGTAAACA	0.387
ATTTAACA	0.354
CTGTGGCC	-0.0368
GAATTACA	0.366
GCCTTTAC	0.357
CTCTGTAA	0.133
TCATGTAA	0.414
GGTAGGAA	0.313
ATGTACAC	0.338
CGATCAAC	0.0859
GATTACAC	0.419
ACGTATCC	-0.129
CACCTCCA	-0.138
ATTCCTTA	0.211
CCCGTGTA	0.376
AGTCCCAT	-0.115
AATGCCTG	0.352
CAACAGGA	0.172
GACATACA	0.218
AAACATGC	0.288
ATTACGCG	0.377
ACAGGATG	0.00887
CACAGGTG	0.0773
CCCGTTGA	-0.205

Sequence	PBM E-score
GCAAGGCC	-0.0626
AGGTACTG	0.258
AACCTGTG	0.357
ATGCCTTA	0.342
GTCAGGGA	-0.339
ATAGGTAG	0.109
ATGTATTG	0.303
ACAACGGG	0.07
ATAGGTGA	-0.0643
GACATGCA	0.203
CAGAAAAA	0.0512
CTTAGGCA	0.444
AAGCAATC	-0.0271
CGCACTCC	-0.223
AACATGAC	0.359
ACGGTTTG	-0.0879
AAGGAACG	0.465
GAGAAGTA	-0.0782
ATAAGGAA	0.299
ATGCCTAC	0.424
GGCGTGAC	0.017
CGGGTACC	0.0123
TACCCAAA	0.11
AGTGTAAC	0.128
CGGTGTAC	0.0428
AGTACCTC	-0.107

Sequence	PBM E-score
ACAGCCCA	-0.0365
CTTCAAGC	-0.0397
GATACACA	0.14
TCTTTACA	0.389
AGCAGGAG	-0.0982
GAACCCTC	-0.176
AAGGCAAA	0.479
ACGTGTGA	0.184
AGGATCGA	-0.0463
CTGCCTAC	0.264
ACTTGTAT	0.173
ATCGCCAG	-0.289
CAGGCAGA	0.0294
CGAGGCAG	-0.0696
CTAGGAGC	-0.225
ATGCCTGC	0.407
TAACACAA	0.332
ACTTGCCT	0.479
GTTCCTAA	0.431
AAGTGTAG	0.158
GGTAATAA	0.163
ACAGGTAA	0.39
AAACAGGC	0.301
ATAGGAAA	0.429
CCACGATA	-0.107
ACGTGTCT	0.14

Sequence	PBM E-score
ATGTAATA	0.405
CGTGTCAA	0.342
CCCTTTAC	0.15
ATCACACA	0.143
CTAGGCAC	0.485
CGTACCTC	-0.144
CACGTTGC	0.158
GCGTTCTA	-0.106
CGTTTAGA	0.0393
ATGCCTCA	0.111
CAGGAACC	0.46
CTTTTCCC	-0.0316
GAAGGGTA	0.0495
GTGTTAAA	0.384
AGAACTAT	-0.0425
ACTCCGGG	-0.248
CGAGCCAG	-0.0469
CAACTACC	-0.02
AACACGTC	0.316
TCGTAGAA	0.0868
CGGGAACA	0.147
CTTAGAAG	-0.209
CCCAGTGA	-0.203
GGCCTCAA	0.00845
GAAGCCAC	-0.196
TACCTAGA	0.252

Sequence	PBM E-score
GCAAGGAA	0.211
CCTTAACA	0.315
ACATGTAG	0.388
ATGCTCTG	-0.203
AAATGTTA	0.288
AGAAGGCT	-0.0686
AACACATA	0.312
ATCAGGCA	0.481
ATAGGTGG	0.0389
CTCCGTTC	-0.0461
CTGTGTTA	0.334
ATCGGCAT	-0.0895
TCAAGGAA	0.363
GGCGTGAA	-0.0959
CGGAGGCA	0.375
CTCTAACA	0.0488
AAAGGCGG	0.0743
CTGTACAC	0.265
GGCAGGCC	-0.165
CATTTACC	0.158
TCGCCCCA	-0.213
CAGGCTCC	0.28
AAATTGGA	-0.0378
GATCCATA	-0.201
AAGGTACA	0.394
CTTGCCTC	0.425

Sequence	PBM E-score
ACATGTTG	0.368
GGATTAGA	-0.13
GTCTTAAA	-0.131
ACACGTTC	0.303
GAAAGGGA	0.0421
CAGGTACA	0.406
TAGTGACA	0.124
ACACCTTG	0.193
ACATGTAA	0.437
ACTGGCTG	-0.261
ACGTTAAA	0.3
ATACGGTC	-0.061
CAACATGG	0.337
ATTTAACG	0.247
ACGTGCCA	0.00099
GAGGAACC	0.255
ATCGTGTA	0.39
AACAGGCG	0.167
AAAGGCCT	-0.0542
AATTTACA	0.382
AACACGAG	0.288
AAGGTGTG	-0.0849
AGGTTGAG	0.0336
AATACATT	0.235
CCAGGGTA	-0.153
CGATGTAG	0.103

Sequence	PBM E-score
AGTCCCCA	-0.348
AAGTGTAC	0.0824
CTGCCTCA	-0.15
ACGCAATG	0.23
GTCCAACA	0.153
AACATTGT	0.257
CACTTTGG	-0.0925
CCCAGGAC	-0.288
ATAGGCTC	0.207
CGGTTTAC	0.134
GCGTCCCC	-0.362
CTCGGATC	-0.235
AACATGGA	0.312
GAGGCTAA	-0.134
AAGAGGCA	0.391
CTGTAATA	0.238
TATACGAA	0.0446
ACGCGCTG	0.184
CATGTTGA	0.401
TAACATAA	0.341
CCTGCCTA	0.244
TCTACCCA	-0.077
GGGCAAAC	0.0101
GTACCTGA	0.402
TATAGTCA	0.188
GTGAGCCA	-0.12

Sequence	PBM E-score
AGCCTGTA	0.342
AGTGTAGA	0.151
AATGTCAA	0.0969
AGCTGATC	-0.17
ACCCTTTA	0.167
GCCTGTAC	0.338
AAGTACCT	0.338
TGAAGGAA	0.434
ACCCGCAA	-0.0644
AGGCTGTC	-0.15
CCACTACG	-0.0192
AATCAAGC	-0.177
GCCACAGA	-0.0635
AGGCTCCG	0.223
CCAAGGCG	-0.0205
CTAAAGGA	0.148
GGATTACA	0.371
AATCGACA	0.201
GCAAAAAA	0.203
AGAAGGAA	0.382
AACGTTAT	0.123
CATCGAAG	-0.163
GTACCTAA	0.374
ATTTACGC	0.239
CAACACGA	0.363
CGTGCTAG	-0.0215

Sequence	PBM E-score
AATTTTAC	0.222
AAACATGT	0.374
TAGGGAAA	-0.0198
CAGGCATA	0.319
GGAGGAAC	0.272
AATTGCCT	0.472
CCTGTGCG	0.185
CCGTTTCA	-0.123
AGCATGTG	0.179
CTGTAGGC	0.285
AGAAGGTC	-0.0584
ACAGGCAG	0.239
CGGTCTAC	-0.0115
ACATGTCA	0.319
AAAGGTAA	0.324
GGTGTATA	0.0111
AAAAGGAC	0.171
GAGCGCAC	-0.307
ATCATGTG	0.198
CAGTGTAC	0.0758
GATGTAAA	0.35
GTAGGAAA	0.429
TAGCCAGA	-0.0655
AATAACAC	0.31
ACTTTCCT	0.383
CAAGGACC	0.0666

Sequence	PBM E-score
ACGCTTAA	0.114
ATAACATC	0.21
GGCCTGTA	0.148
AGTTACGA	0.138
CTAGGTAC	0.26
GAAGGCTA	0.0397
GTTCGCCA	-0.103
ATTACCTA	0.332
ACAACATG	0.359
GGTGCGAC	-0.251
AATGTTGT	0.223
TCAAGGGA	-0.213
CAATGTAA	0.34
CAGGTGCA	0.0796
ACCAAATC	-0.166
CGCTCTTC	-0.174
TCCCCCCA	-0.354
AAACCTGG	0.0922
CTACAGGC	0.354
ATTTACTC	0.159
CACCTTAA	0.0232
ATAGGAAC	0.456
GGTGGTGA	-0.179
ATAAGGCC	-0.142
ATAGTGCA	0.134
GACAGCCA	-0.186

Sequence	PBM E-score
AGGCGTTG	0.185
AACCTGCA	0.0857
GAAGGCAA	0.489
CTAACACA	0.313
GTCGTGGA	-0.26
AACACAAA	0.22
AAGGTAAG	0.27
AAGGAAAT	0.426
ATCAGGAC	-0.157
ATAACAGG	0.229
GAACCTCA	-0.0997
AGTGCCGA	-0.324
CTAGGATC	-0.0652
AGCGACTC	-0.134
AGCGTGCA	0.092
GGAAGGAA	0.384
CGCTGTGC	-0.0145
CGCTCCTC	-0.269
AATGCCTA	0.359
CCAAGGAA	0.254
CTTTGAAC	-0.158
CTTACATA	0.319
ATTACGTC	0.269
AACCCACA	0.0686
AATTCCGG	-0.0255
CATACACA	0.219

Sequence	PBM E-score
ATCGAACC	-0.089
AGCCTTAA	0.158
AGGTTGTC	-0.0425
AGGACACT	-0.159
CCTTAAGC	0.0192
AAGGCGAA	-0.0356
ATCAACGC	0.194
GACAACAC	0.261
ATCGTGTG	0.204
ATCTAAAG	0.136
GCCGTGCA	-0.0598
AGGTACGA	0.346
AGAGTGGA	-0.0533
GGTGCCAC	-0.168
ATGCTCAG	0.15
